Most compounds without a hit are left out; they make up all but 1.3% or so of the library.
NCOA1 inh – inhibits human SRC1 coactivator. Q15788. HEK293 GAL4-SRC1 luciferase reporter, luminescence. inhibition, % at 3.6 µM. 360,000 tested, 0.12% active. AID 588354;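 active means inhibition above the campaign mean plus 3 SD, with each screening campaign given its own cutoff, cut at about 60% in these data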;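 further: 0% = DMSO treated cells and 100% = gossypol at 36 µM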
NCOA3 inh – human NCOA3 inhibition. Q9Y6Q9. HEK293 GAL4-SRC3 luciferase reporter, luminescence. inhibition, % at 3.6 µM. 360,000 tested, 0.17% active. AID 588352;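 active means inhibition above a per-campaign cutoff, the mean of all compounds plus 3 SD, cut at about 60% in these data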;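 further: 0% = DMSO-treated cells and 100% = gossypol-treated cells at 36 µM; higher means less SRC3-driven luciferase light from the GAL4 reporter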
COUP-TFII inh – NR2F2 (human) inhibition, primary screen | HEK293T NGFI-A luciferase reporter, luminescence | inhibition, % at 8.6 µM | 370,000 tested, 0.7% active | AID 686940;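 active means inhibition above a per-plate cutoff, mean inhibition of test wells between control levels plus 3 SD, cut at about 38% in these data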;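 further: cells cotransfected with COUP-TFII expression vector driving the NGFI-A reporter; 0% = median of COUP-TF2 test wells and 100% = reporter-only cells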
SRC2 inh – human SRC2 (NCOA2) inhibition; 370,000 tested, 0.17% active; inhibition, % at 9 µM; HEK293 GAL4-SRC2 luciferase reporter, luminescence;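 active means inhibition above the mean inhibition of all tested compounds plus 3 SD, set per campaign, cut at about 52% in these data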;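 further: 0% = DMSO treated cells and 100% = cells given Gossypol at 36 µM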
LRH-1 inv ag – inverse agonists of human LRH-1 (NR5A2) | O00482 | HEK293T StAR-luciferase reporter, LRH-1 transfected, 24 h | inhibition, % at 3.6 µM | 360,000 tested, 0.13% active | AID 602396;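 active means inhibition above the mean inhibition of all tested compounds plus 3 SD, cut at about 73% in these data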;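 further: 0% = DMSO wells and 100% = reporter-only cells lacking LRH-1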
Target sequence (O00482 whole entry, looked up): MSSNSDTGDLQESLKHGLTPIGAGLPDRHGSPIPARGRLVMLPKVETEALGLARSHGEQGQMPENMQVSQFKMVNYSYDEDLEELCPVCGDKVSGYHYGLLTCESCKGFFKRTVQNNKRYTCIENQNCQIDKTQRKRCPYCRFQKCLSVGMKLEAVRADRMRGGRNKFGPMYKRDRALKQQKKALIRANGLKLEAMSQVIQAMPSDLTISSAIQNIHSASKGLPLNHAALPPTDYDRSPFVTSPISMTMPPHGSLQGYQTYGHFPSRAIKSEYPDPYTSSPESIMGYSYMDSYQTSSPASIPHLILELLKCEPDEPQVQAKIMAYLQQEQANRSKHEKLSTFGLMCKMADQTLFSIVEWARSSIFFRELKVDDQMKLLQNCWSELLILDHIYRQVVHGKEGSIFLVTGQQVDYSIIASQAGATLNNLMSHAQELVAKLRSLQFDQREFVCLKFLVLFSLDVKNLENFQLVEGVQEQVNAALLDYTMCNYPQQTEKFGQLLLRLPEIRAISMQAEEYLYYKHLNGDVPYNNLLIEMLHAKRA
Gli-Sufu antag – blocks Gli-Sufu signaling in a luciferase reporter; Sufu-KO-LIGHT fibroblasts, Gli luciferase reporter luminescence; inhibition, % at 5 µM; 340,000 tested, 0.74% active;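 active means inhibition above about 55%, limit read from the data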;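 further: 0% = DMSO-treated cells and 100% = wells with medium but no cells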
Gal4-VP16 ctr – VP16 inhibition counter-screen for COUP-TFII | shares compounds with COUP-TFII inh | AID 687007 | 2,500 tested, 25% active | HEK293 Gal4-VP16 luciferase reporter, luminescence | inhibition, % at 8.5 µM; in the data active means inhibition above about 13%
COUP-TFII conf – COUP-TFII (NR2F2) inhibition, confirmation assay. shares compounds with COUP-TFII inh. HEK293 NGFI-A luciferase reporter, luminescence. inhibition, % at 8.5 µM. 2,500 tested, 45% active. AID 687008;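 active means mean inhibition over three repeats above a set limit taken from the earlier primary screen, cut at about 38% in these data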;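 further: 100% = cells given the luciferase reporter alone without the COUP-TF2 vector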
* = called active by the depositor; · = no result shown; ! = repeats disagree.

SMILES	NCOA1 inh	NCOA3 inh	COUP-TFII inh	SRC2 inh	LRH-1 inv ag	Gli-Sufu antag	Gal4-VP16 ctr	COUP-TFII conf
CC(CCN1CCC(C(O)(c2ccccc2)c2ccccc2)CC1)Oc1ccccc1C#N (stereo not drawn)	·	·	4	-6	·	·	·	·
COCCNC(=O)CCc1nnc(Cc2ccc(-c3ccccc3)cc2)o1	-1	14	-10	8	-9	9	·	·
CCCCCCCCCCOC(=O)Cn1c(COc2ccccc2OC)[n+](C)c2ccccc21	15	11	44*	-26	22	85*	4	36
Cc1ccc(CC(=O)Nc2ccncc2)cc1	0	4	55*	17	46	50	-9	24
CCOC(=O)N1C/C(=C\c2ccccc2)C(=O)/C(=C/c2ccccc2)C1	4	26	28	-140	-2	-11	·	·
CCc1c(-c2ccccc2)ncn1Cc1cccc(-c2ccccc2)c1	·	·	29	20	28	·	·	·
C=CCc1cccc2cc(C(=O)Nc3ccccc3C(=O)O)c(=O)oc12	-3	27	41*	0	6	-16	-8	47*
C#CCN(C[C@@H]1[C@@H](OC(=O)NCc2ccccc2F)[C@@H](OC(=O)NCc2ccccc2F)Cn2c(=O)ccc(=O)n21)S(=O)(=O)c1ccc(C)cc1	5	36	63*	22	25	·	23*	37
Cc1ccc(Cn2ccc(NC(=O)c3cc(C4CC4)on3)n2)cc1	10	-5	39*	18	-3	-11	-7	-9
Cc1ccc(S(=O)(=O)N2CCN(c3ccc(N4CCOCC4)nn3)CC2)cc1[N+](=O)[O-]	-6	12	10	21	-6	5	·	·
COc1ccccc1C(=O)CSc1nnc(-c2ccncc2)n1-c1ccc(Cl)cc1	·	·	1	-20	·	·	·	·
O=S(=O)(c1ccccc1F)n1c(CN2CCOCC2)nc2ccccc21	·	·	12	15	·	·	·	·
COC(=O)C[C@H]1CC[C@H]2[C@H](COc3ccc(NS(=O)(=O)c4cccc(OC)c4)cc3C(=O)N2C)O1	·	·	-8	-1	·	·	·	·
CN(CC(=O)Nc1cccc(F)c1)C(=O)c1cccc(S(=O)(=O)N2CCN(c3ccc(F)cc3)CC2)c1	5	15	42*	28	-17	14	4	14
COc1cccc(/C=C2\CC3(OC(=O)c4ccccc4)CCCN2C3)c1 (stereo not drawn)	·	·	8	1	·	·	·	·
C[C@H]1COC(=O)[C@@H](NC(=O)OCC2c3ccccc3-c3ccccc32)C/C=C\C[C@H](CC(=O)NCCO)C(=O)N1	-4	-1	0	1	14	48	·	·
CCNC(=O)Nc1ccc2c(c1)C(=O)N(C)[C@H]1CC[C@H](CC(=O)N[C@H](C)c3ccccc3)O[C@@H]1CO2	·	·	8	4	·	·	·	·
CN(C)S(=O)(=O)c1cccc(CSCc2cccc(S(=O)(=O)N(C)C)c2)c1	32	34	57*	1	42	57*	7	56*
CN(C(=O)c1cccc(NC(=O)Cc2ccc(NC(=O)C3CCCN(C(=O)CCc4ccccc4)C3)cc2)c1)C1CCCCC1 (stereo not drawn)	35	6	77*	23	48	18	0	62*
C=CCc1cccc2cc(C(=O)O)c(=O)oc12	-29	2	1	-4	-15	4	·	·
CN(C(=O)CN1CCN(c2cc(-c3ccc(-c4ccccc4)cc3)ncn2)CC1)c1ccccc1	-27	0	54*	3	29	·	-22	19
COC(=O)C[C@@H]1CC[C@@H]2[C@@H](COc3ccc(NC(=O)c4ccc(F)cc4)cc3C(=O)N2C)O1	·	·	9	-1	·	·	·	·
Cn1c(=O)c2[nH]c(CCCCCCCc3nc4ccccc4[nH]3)nc2n(C)c1=O	1	16	55*	15	4	19	1	27
CC1=C(C(=O)NC2CCCc3c2cnn3-c2ccc(F)cc2F)OCCO1 (stereo not drawn)	-2	28	47*	21	35	24	-3	26
Cc1cc(C)n(-c2ccc(C(=O)Nc3ccc(S(=O)(=O)NCc4ccco4)cc3)cc2)n1	33	12	75*	12	25	-9	24*	71*
SMILES	NCOA1 inh	NCOA3 inh	COUP-TFII inh	SRC2 inh	LRH-1 inv ag	Gli-Sufu antag	Gal4-VP16 ctr	COUP-TFII conf
O=C(O)c1cccc2c1C(=O)c1ccccc1-2	-18	14	-1	1	10	1	·	·
O=C(Nc1ccc(S(=O)(=O)N2CCCC2)cc1)c1ccc(CN2CCc3ccccc3C2)cc1	32	53	77*	10	60	52	0	71*
COC(=O)C1CN(Cc2ccc(F)cc2)CCS(=O)(=O)N1Cc1cn(Cc2ccc(C)cc2)nn1 (stereo not drawn)	·	·	7	-5	·	·	·	·
COc1cc(CNCc2ccncc2)cc(Br)c1OCc1ccccc1F	8	8	46*	24	30	29	3	28
CCOC(=O)c1cccc(NS(=O)(=O)c2ccc(NC(C)=O)cc2)c1	39	34	39*	44	16	16	7	22
COc1ccc(NC(=O)c2ccc(CN3CCN(c4ccccc4)CC3)cc2)cc1	-10	-26	48*	-10	-1	13	0	13
COc1ccc(/C=C2\SC(=S)N(CCC(=O)Nc3cccc(O)c3)C2=O)cc1OC	-54	-18	-6	1	-15	-9	·	·
COc1ccc2nc(NC(=O)C3CCN(S(=O)(=O)c4cccc5nsnc45)CC3)sc2c1	-1	18	78*	49	14	19	5	51*
COC(=O)[C@]12C[C@H](CC(=O)N3CCN(C(=O)C4CC4)CC3)C(=O)N(Cc3cccc4ccccc34)C1=C[C@H](C(C)C)O[C@@H]2C1CC1	·	·	12	13	·	·	·	·
CN1CCN(c2ccc(CNS(=O)(=O)Cc3cccc(C(F)(F)F)c3)cc2)CC1	37	21	61*	18	51	38	-3	45*
CC(=O)Nc1ccc(NC(=O)CSc2nnc(-c3cccs3)o2)cc1	·	·	5	9	·	·	·	·
Cc1ccc2nc(-c3ccc4c(c3)OCCO4)cn2c1	37	39	77*	70*	10	65*	54*	71*
COc1cccc(OCCn2cc(C(C)=O)c3ccccc32)c1	26	26	49*	25	14	15	4	43*
FC(F)(F)c1ccc(Cl)c(CN2CCN(c3ncc(Cc4ccccc4)cn3)CC2)c1	·	·	1	27	·	·	·	·
CC1=C[C@]2(CN(CC3CC3)C3=N[C@H](c4ccccc4)CC(=O)N32)n2c(=O)n(-c3ccccc3)c(=O)n2C1	·	·	7	·	·	·	·	·
CCOC(=O)CC[C@@]1(C(=O)OCC)C[C@@H](CC(=O)NCCCOC)C(=O)N2CCCC=C21	·	·	-3	-9	·	·	·	·
Cc1ccc(C(=O)Nc2nc3ccccc3[nH]2)cc1	4	7	49*	50	0	3	-20	-5
